ROS inducer: cancer cell ROS induction. U2OS ROS induction, H2DCF-DA fluorescence. ROS induction (% of piperlongumine), % at 10 µM. AID 624156. 2% of 46,000 active; in the data active = ROS induction above about 79%, passing the limit was not always enough; inconclusive = no clear call, values can overlap the other calls;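 note: 0% = DMSO vehicle median and 100% = reference compound median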
NOMO-1 viab: STK33 inhibitor candidate reducing NOMO-1 cell viability. NOMO-1 AML viability, CellTiter-Glo luminescence, 72 h. inhibition, % (no concentration beside the values). 7.5% of 37,000 active. AID 2330; in the data active = inhibition above about 80%; inconclusive = no clear call, values can overlap the other calls
PD-1 reverse act: activators reversing PD-1 mediated T-cell inhibition; primary human CD4 T cells, PD-L1 beads, CellTiter-Glo 96 h; activation, % (test concentration not listed); 29,000 tested, under 10 active; call rule not given here;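 note: 0% = median vehicle wells and 100% = positive control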
* marks the source's active call; other numbers are inactive results; u = inconclusive; x = no result given. The sample as a whole holds a higher share of hits than the screen did.

SMILES	ROS inducer	NOMO-1 viab	PD-1 reverse act
C[C@H](CO)N1C[C@H](C)[C@@H](CN(C)Cc2ccc(Cl)c(Cl)c2)Oc2ccc(NC(=O)Nc3cccc4ccccc34)cc2C1=O	32	112*	-3
Cc1ccccc1-c1oncc1-c1nnnn1-c1ccccc1	-5	x	x
O=C(NCCS(=O)(=O)Cc1ccc(F)cc1)c1c(F)cccc1Cl	-9	x	x
COCCOC(=O)N1C(=O)[C@@]2(c3cc(C#CCCO)ccc31)[C@H](C(=O)NC[C@H](O)c1ccccc1)[C@H]1C(=O)O[C@H](c3ccccc3)[C@H](c3ccccc3)N1[C@@H]2c1ccccc1OCCO	23	x	x
CSc1sc(/C(C)=N\O)c2c1/C(=N\O)CC(C)(C)C2	6	41	-1
CCc1ccc(NC(=O)N2CCC(N(C)C(C)C)CC2)cc1	-17	x	x
C[C@@H]1CN([C@H](C)CO)C(=O)Cc2cc(NC(=O)Nc3ccc(C(F)(F)F)cc3)ccc2O[C@H]1CN(C)Cc1ccc2c(c1)OCO2	3	-13	x
Cc1cc(C)c2c(N)c(C(=O)c3cccs3)sc2n1	35	8	0
CCCCc1ccc2nc(NC(=O)OC)[nH]c2c1	10	120*	x
C[C@@H]1CN([C@H](C)CO)C(=O)c2cc(NC(=O)Nc3ccc4c(c3)OCO4)ccc2O[C@H]1CN(C)C(=O)Nc1ccc(C(F)(F)F)cc1	0	23	0
O=C(Oc1ccc2ccccc2c1C1SCCS1)c1cccs1	-3	x	x
CCOC(CCn1c(SCc2cc(=O)n3ccccc3n2)nc2ccccc2c1=O)OCC	-4	x	x
C[C@@H]1CCCCO[C@H](CN(C)Cc2ccc(C(F)(F)F)cc2)[C@@H](C)CN([C@H](C)CO)C(=O)c2cc(NC(=O)Nc3ccccc3)ccc2O1	137*	74	-4
Cc1ccc2ccc(C(Nc3ccccn3)c3ccc(Cl)cc3)c(O)c2n1 (centres undefined)	1	132*	-11
Cc1ccc(C(C)C)c(OCc2ccc(C(=O)Nc3ccccc3C(F)(F)F)o2)c1	-6	x	x
C[C@H]1CN([C@@H](C)CO)C(=O)c2cc(NS(=O)(=O)c3ccc(Cl)cc3)ccc2O[C@H]1CN(C)Cc1ccc(C(=O)Nc2ccccc2N)cc1	11	111*	-1
COc1ccc(CN(C)C[C@H]2Oc3c(NC(=O)c4ccc(-c5nccs5)cc4)cccc3C(=O)N([C@H](C)CO)C[C@@H]2C)cc1	53	47	x
CCOC(=O)c1oc2c(CN3CCN(C)CC3)c(O)ccc2c(=O)c1-c1ccc(OC)cc1	33	x	x
CC(C)NC(=O)Nc1ccc2c(c1)CC(=O)N([C@H](C)CO)C[C@@H](C)[C@@H](CN(C)CC1CCCCC1)O2	22	8	2
O=C1C2CC=CCC2C(=O)N1Cc1ccccc1 (centres undefined)	-4	x	x
CCOC(=O)CN(c1ccccc1)C1SC(=O)N(Cc2cccc(C(=O)O)c2)C1=O (centres undefined)	45	x	x
C[C@H]1CN([C@@H](C)CO)C(=O)c2cccc(NC(=O)Nc3ccc(C(F)(F)F)cc3)c2O[C@@H]1CN(C)Cc1ccc(Cl)c(Cl)c1	9	107*	-5
C[C@H](CO)N1C[C@H](C)[C@H](CN(C)Cc2ccc(C(=O)Nc3ccccc3N)cc2)Oc2ccc(NC(=O)Nc3ccc(F)cc3)cc2CC1=O	57	127*	-4
Cc1nc2n(Cc3ccccc3)c3ccccc3n2c1C(=S)Nc1ccccc1	20	x	x
Cc1ccc(N2C(=O)C(N3C(=O)c4ccccc4C3=O)C2c2ccc(N(C)C)cc2)cc1Cl (centres undefined)	0	17	0
SMILES	ROS inducer	NOMO-1 viab	PD-1 reverse act
CCCCc1ccc(NC(=O)CC)cc1	24	x	x
Clc1ccc(Oc2nc(Oc3ccc(Cl)cc3)nc(N3CCSCC3)n2)cc1	0	x	x
COc1ccc2nc(Nc3nc(C)c(CCC(C)C)c(=O)[nH]3)nc(C)c2c1	u	66	-2
Cc1ccc(N2C(=S)NC3c4cc(Cl)ccc4OC2(C)C3C(=O)Nc2ccc(C)cc2C)cc1 (centres undefined)	3	x	x
CC(C)(C)c1ccc(NC(=O)c2ccc(C(C)(C)C)s2)cc1	-3	x	x
CCN(CC)C(=O)COc1ccc2ccccc2c1Br	-6	x	x
COc1ccc(S(=O)(=O)Nc2ccc3c(c2)C(=O)N([C@H](C)CO)C[C@H](C)[C@@H](CN(C)Cc2ccc(Cl)c(Cl)c2)O3)cc1	23	51	0
CC1CCC/C=C/C(=O)c2c(O)cc(O)cc2CC(=O)O1 (centres undefined)	91*	108*	-14
O=C(CSc1nc2ccccc2[nH]1)Nc1cccc2ccccc12	-15	13	-2
CC1CN(S(=O)(=O)c2cccc(C(=O)O)c2)CC(C)O1 (centres undefined)	-7	-1	0
CC(C)NC(=O)Nc1cccc2c1O[C@H](CN(C)Cc1ccc(Oc3ccccc3)cc1)[C@@H](C)CN([C@H](C)CO)C2=O	74	89*	-3
CC(C)(C)c1csc(=Nc2ccc(F)cc2F)o1	8	15	-1
Cc1ccc(S(=O)(=O)Nc2ccc3c(c2)C(=O)N([C@H](C)CO)C[C@H](C)[C@H](CN(C)Cc2ccc(C(F)(F)F)cc2)OCCCC[C@@H](C)O3)cc1	26	126*	-7
CCCCCCCCN1C(=O)C(C(C)=O)=C(C)C1(C)O (centres undefined)	8	98*	-37
C[C@@H]1CN([C@@H](C)CO)C(=O)Cc2cc(NC(=O)Nc3ccc(C(F)(F)F)cc3)ccc2O[C@@H]1CN(C)Cc1ccc2c(c1)OCO2	2	122*	x
C[C@@H]1CN([C@H](C)CO)C(=O)c2cc(NS(=O)(=O)c3ccc(Cl)cc3)ccc2O[C@@H]1CN(C)Cc1ccccc1	-7	87*	-1
C[C@H]1CN([C@@H](C)CO)C(=O)c2cccc(NS(=O)(=O)c3ccc(Cl)cc3)c2O[C@H]1CN(C)Cc1ccc(Oc2ccccc2)cc1	12	u	0
C[C@@H]1O[C@@H](O[C@H]2[C@H](O)[C@@H](O[C@@H]3O[C@H](CO)[C@@H](O)[C@H](O[C@@H]4O[C@H](CO)[C@@H](O)[C@H](O)[C@H]4O)[C@H]3O)[C@H](O[C@H]3CC[C@@]4(C)C(=CC[C@@H]5C4CC[C@@]4(C)C5C[C@@H]5O[C@]6(CC[C@@](C)(CO[C@@H]7O[C@H](CO)[C@@H](O)[C@H](O)[C@H]7O)O6)[C@@H](C)[C@@H]54)C3)O[C@@H]2CO)[C@H](O)[C@H](O)[C@H]1O (some centres undefined)	-1	120*	-9
C[C@H](CO)N1C[C@H](C)[C@@H](CN(C)Cc2ccc(Oc3ccccc3)cc2)Oc2c(NC(=O)Nc3ccccc3)cccc2C1=O	101*	85*	-8
C[C@H](CO)N1C[C@H](C)[C@@H](CN(C)Cc2ccc(C(F)(F)F)cc2)Oc2ccc(NS(=O)(=O)c3ccc(F)cc3)cc2C1=O	u	35	-5
Cc1noc(C)c1S(=O)(=O)Nc1ccc2c(c1)C(=O)N([C@@H](C)CO)C[C@H](C)[C@@H](CN(C)Cc1ccc(Cl)c(Cl)c1)O2	25	-4	-3
COC(=O)c1scc2c(Oc3ccccc3C(F)(F)F)cc(C(F)(F)F)nc12	15	x	x
CCOC(=O)Cc1nn(Cc2nc(-c3ccccc3)cs2)c(=O)c2ccccc12	-1	x	x
CSc1nnc2c(n1)OC(C)N(C(C)=O)c1ccccc1-2 (centres undefined)	12	7	0
Cc1ccc(S(=O)(=O)N(C)C[C@H]2Oc3ccc(NC(=O)Nc4ccc5c(c4)OCO5)cc3CC(=O)N([C@@H](C)CO)C[C@H]2C)cc1	11	48	-1
SMILES	ROS inducer	NOMO-1 viab	PD-1 reverse act
N#CCNC(=O)c1ccc(Br)cc1	-8	x	x
CC1(C)Cc2cccc(C(=O)Nc3ccc(C(F)(F)F)cc3)c2O1	45	x	x
Cc1noc(C)c1S(=O)(=O)Nc1ccc2c(c1)C(=O)N([C@@H](C)CO)C[C@H](C)[C@@H](CN(C)Cc1ccc(Oc3ccccc3)cc1)O2	46	26	-3
C[C@@H]1CN([C@@H](C)CO)C(=O)c2cc(NC(=O)Nc3ccc(C(F)(F)F)cc3)ccc2O[C@@H]1CN(C)C(=O)Nc1ccc2c(c1)OCO2	50	102*	-4
C=C(C)Cc1c(C)nc(-c2ccc(Cl)cc2)nc1OC(=S)N(CC)CC	u	59	-1
O=C(Nc1nnc(C2CCCCC2)s1)C1c2ccccc2Oc2ccccc21	8	x	x

High-throughput results from PubChem.
